Measured values taken from article PMC4336329 (PLoS ONE, 2015).
In all, about 310,000 compounds went through this assay and about 14,000 (4.5%) showed an effect of 50% or more. Effects have a minus sign here. Shown is part of a subset that was picked to be rich in strong results.

Each compound was assayed against human ether-à-go-go-related gene (hERG) potassium channel (human, UniProt Q12809) (assay: primary screen, population patch clamp on CHO cells stably expressing hERG; higher = less effect of the substance).
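Further: peak tail current of the secondary pulse compared with the same well before compound.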

Sequence of human ether-à-go-go-related gene (hERG) potassium channel (Q12809 whole entry, looked up): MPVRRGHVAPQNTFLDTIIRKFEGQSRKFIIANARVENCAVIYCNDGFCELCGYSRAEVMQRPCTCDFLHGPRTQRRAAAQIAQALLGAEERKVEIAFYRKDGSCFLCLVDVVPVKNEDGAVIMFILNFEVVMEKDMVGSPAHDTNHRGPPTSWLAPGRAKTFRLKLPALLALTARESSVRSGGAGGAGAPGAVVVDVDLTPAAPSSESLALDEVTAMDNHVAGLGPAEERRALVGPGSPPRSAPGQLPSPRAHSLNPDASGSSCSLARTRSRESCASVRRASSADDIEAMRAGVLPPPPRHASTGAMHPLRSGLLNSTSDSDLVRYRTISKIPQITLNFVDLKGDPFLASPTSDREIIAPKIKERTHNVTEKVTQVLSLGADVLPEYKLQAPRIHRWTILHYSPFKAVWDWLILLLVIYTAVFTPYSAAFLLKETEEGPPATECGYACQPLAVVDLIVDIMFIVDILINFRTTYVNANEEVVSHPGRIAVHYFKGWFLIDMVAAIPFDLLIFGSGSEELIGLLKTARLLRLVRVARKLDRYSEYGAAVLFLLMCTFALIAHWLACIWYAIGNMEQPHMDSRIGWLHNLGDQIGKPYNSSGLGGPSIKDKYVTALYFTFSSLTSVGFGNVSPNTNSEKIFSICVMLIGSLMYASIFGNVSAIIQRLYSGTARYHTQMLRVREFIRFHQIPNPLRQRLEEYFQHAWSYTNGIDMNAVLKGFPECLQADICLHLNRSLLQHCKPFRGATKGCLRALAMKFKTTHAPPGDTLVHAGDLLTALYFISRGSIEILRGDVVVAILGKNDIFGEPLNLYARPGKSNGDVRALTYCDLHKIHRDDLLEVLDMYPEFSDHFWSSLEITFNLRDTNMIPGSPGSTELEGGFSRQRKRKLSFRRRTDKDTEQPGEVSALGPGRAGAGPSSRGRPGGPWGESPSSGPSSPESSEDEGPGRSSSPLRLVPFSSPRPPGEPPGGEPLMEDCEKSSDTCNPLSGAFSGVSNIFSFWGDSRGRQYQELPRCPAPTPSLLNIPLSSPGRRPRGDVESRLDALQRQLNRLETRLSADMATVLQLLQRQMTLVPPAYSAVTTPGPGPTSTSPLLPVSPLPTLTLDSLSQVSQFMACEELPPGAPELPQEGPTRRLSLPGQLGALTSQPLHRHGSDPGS

Row | Compound | hERG current change (%, negative = inhibition) at 10uM
1 | O=C(CC1NCCNC1=O)Nc1ccc(Oc2ccccc2)cc1 (stereo not drawn) | 25.6%
2 | O=C1Cc2cc(NS(=O)(=O)c3cc(F)ccc3F)cc3c2N1CCC3 | -2.87%
3 | O=C(c1cc(-c2ccccc2Cl)nc2ccccc12)N1CCOCC1 | -6.68%
4 | CCCc1cc(=O)[nH]c(SCC(=O)Nc2cc(C)on2)n1 | -70.9%
5 | Cc1cccc(NS(=O)(=O)c2cccc(C(=O)NCC3(N4CCCCC4)CCCCC3)c2)c1 | -89.9%
6 | COc1cccc(NC(=O)[C@H](Cc2ccccc2)NC(=O)[C@@H]2Cc3ccccc3CN2)c1 | -2.99%
7 | CC(=O)N1CCN(c2ccc(NC(=O)c3cccc(Cl)c3Cl)cc2)CC1 | -8.8%
8 | COc1ccc(CN2CCC(C(=O)N3CCCC(C)C3)CC2)cc1OC.O=C(O)C(=O)O (stereo not drawn) | -19.2%
9 | Cc1ccc([N+](=O)[O-])cc1NC(=O)C(C)N1CCCCC1 (stereo not drawn) | 30.2%
10 | O=C(O)c1cccc(N(CCO)CCO)c1 | -1.13%
11 | O=C(NCCOc1ccccc1F)c1cc([N+](=O)[O-])ccc1N1CCOCC1 | -45.1%
12 | CCOc1ccc(S(=O)(=O)N2CCC(C(=O)OC(C)C(=O)N3CCOCC3)CC2)cc1 (stereo not drawn) | -25.2%
13 | Cc1cccn2c(=O)c3cc(C(=O)NCc4cccnc4)c(=N)n(C(C)C)c3nc12 | -69.4%
14 | Cc1ccccc1N=C1N=C(N)c2ccccc21 | -2.13%
15 | Cl.O=C(Cc1ccccc1)OCCN1CCOCC1 | 20.4%
16 | O=C(c1ccncc1)N1c2ccccc2Sc2ccccc21 | 18.2%
17 | COc1cc2c(cc1OC)C(COc1ccccc1OC)N(C(=O)c1ccco1)CC2 (stereo not drawn) | -15.6%
18 | O=C(N/N=C/c1ccc(Cl)cc1Cl)C(=O)NC1CC1 | 17.4%
19 | CN1CC(C(=O)c2ccc(Cl)cc2)C(c2ccccc2)C1 (stereo not drawn) | -31.8%
20 | CCOC(=O)C1(CCCc2ccccc2)CCN(C(=O)CCC2=NNC(=O)CC2)CC1 | 11.8%
21 | O=C(NC1CCCc2ccccc21)c1cc(S(=O)(=O)N2CCOCC2)ccc1F (stereo not drawn) | 6.48%
22 | CCCCn1c(CN2CCN(C(=O)OCC)CC2)nc2c1c(=O)[nH]c(=O)n2C | 6.72%
23 | O=C(CN1CCC(NC(=O)c2ccccc2F)CC1)Nc1ccc2c(c1)OCO2 | -41.7%

Row | Compound | hERG current change (%, negative = inhibition) at 10uM
24 | O=C(CSc1nc2cc(Cl)ccc2c(=O)n1Cc1ccco1)Nc1ccc(S(=O)(=O)N2CCOCC2)cc1 | -13.6%
25 | COc1ccc(C2NC(=O)c3ccccc3N2)cc1OC (stereo not drawn) | 13%
26 | N#Cc1ccccc1OCC(=O)NCC1(N2CCCCC2)CCCCC1 | -29.4%
27 | COc1ccc(-n2c(-c3ccc(Br)cc3)c[n+]3c2CCC3)cc1.[Br-] | -56%
28 | O=C(N1CCN(c2ccc(F)cc2)CC1)C1(c2cccs2)CCOCC1 | -33%
29 | O=C(O)C(=O)O.c1ccc(Cc2ccc(OCCCNC3CCCC3)cc2)cc1 | -58.9%
30 | CCOc1cc(CNC(C)(C)CO)cc(Br)c1OCc1ccc(Cl)cc1Cl | -12.1%
31 | C=CCN(CC=C)C(=S)Nc1ccc(OC)c(OC)c1 | 10.3%
32 | COc1ccc(C2CC3(CC(C)(C)NC(SC)=N3)Oc3cc(O)cc(C)c32)cc1.I (stereo not drawn) | -74.3%
33 | O=C1/C(=C\c2ccc(Br)o2)SC(=Nc2ccccc2)N1c1ccccc1 | -10.1%
34 | C/C=C/c1ccc(OCCCNC2CCCC2)c(OC)c1.O=C(O)C(=O)O | -57.6%
35 | C=CCn1c(C)cc(-c2csc(NC(=O)CCc3nc4ccccc4c(=O)[nH]3)n2)c1C | -23.8%
36 | COCCCN(C(=O)c1ccco1)c1nc(-c2ccc(OC)cc2)cs1 | 1.81%
37 | O=C(O)c1ccc(Nc2cccc(F)c2)c([N+](=O)[O-])c1 | 17.7%
38 | COc1ccc(S(=O)(=O)N2CCC(C(=O)N3CCN(C)CC3)CC2)cc1OC | 17.3%
39 | CCN1CCN(CCCOc2ccccc2-c2ccccc2)CC1.O=C(O)C(=O)O | -66.6%
40 | CCCSc1nsc(NC(=O)CC)n1 | -30.5%
41 | O=C(NCc1nc2ccccc2[nH]1)C1=C[C@@H](c2ccccc2)C[C@@H](OCCCCO)O1 | -46.5%
42 | O=C(CC1C(=O)NCCN1Cc1ccoc1)NCc1cccc(OC(F)(F)F)c1 (stereo not drawn) | 1.19%
43 | COc1ccc(C2=NC(=O)NC2c2ccc(OC)cc2)cc1 (stereo not drawn) | -29.4%
44 | CCc1ccc(-c2nc(CN3CCC(C(=O)NCCN(CC)c4ccccc4)CC3)c(C)o2)cc1 | -69.5%
45 | CCOc1ccc(NC(=O)Nc2ccc3c(c2)nc(C)n3C)cc1 | 1.49%
